This note sets out measurements from PubChem BioAssay (NCATS).

Inconclusive results are not listed. Entries that show only a call come without a potency. A number with no mark means an inactive call. The source made the active and inactive calls. Calls come from the whole dose curve; as a rule, active = well fitted inhibition curve with a large enough effect; inconclusive = small, poorly fitted or top-dose-only effect; inactive = no such curve, though single readings can be large or run the other way. Numbered stars: 1 amine (or outer) side, 2 acyl side, 3 side chain; on linkers, the order of the positions; unused ones are H or OH. Square brackets hold non-standard residues; d marks the D form. Peptide text beside a SMILES is read from it. * marks the point of attachment. ξ: configuration not given here. X9 = CCC(C)(N*)C(=O)C1CC[C@@H](C(=O)N[C@@H](Cc2ccccc2)C(=O)NCC(=O)O)N1; X8 = O=C([C@@H]1CC(O)CN1[*:1])[*:2]; aIle = CC[C@@H](C)[C@H](N)C(=O)O; Thr(3ξ) = CC(O)[C@H](N)C(=O)O; ξIva = CCC(C)(N)C(=O)O; Aib = CC(C)(N)C(=O)O

The test has as its target Retinaldehyde dehydrogenase 3 (Homo sapiens) (UniProt P47895). Put plainly: qHTS for Inhibitors of the Aldehyde Dehydrogenase Family (ALDH1A3) Primary screen (AID 2061315). To be noted: ALDH inhibition qHTS; series mostly up to 56 µM. In general terms: In qHTS, concentration-response curves come from the screen itself.
As to `CC(=O)O[C@@H]1[C@@H](O)[C@H](C)O[C@@H](O[C@H]2[C@@H]3C=CO[C@@H](O[C@@H]4O[C@H](CO)[C@@H](O)[C@H](O)[C@H]4O)[C@@H]3[C@@]3(CO)O[C@@H]23)[C@@H]1OC(=O)/C=C/c1ccccc1`, the Potency entry was “inactive”.
On the same count and under the same terms, under `COc1c2c(cc3c1-c1c(cc4c(c1OC)OCO4)CC(C)C(C)C3)OCO2` (configuration not stated) stands “inactive”; under `COC(=O)C(CC1(O)c2ccccc2N2C(=O)C(CC(C)C)NC21)n1cnc2ccccc2c1=O` (configuration not stated), “inactive”; under `C[C@H]1CC[C@@]2(OC1)O[C@H]1CC3C4CC=C5C[C@H](O)C[C@@H](O[C@@H]6O[C@@H](C)[C@H](O)[C@@H](O)[C@H]6O[C@@H]6O[C@@H](C)[C@H](O)[C@@H](O)[C@H]6O)[C@]5(C)C4CC[C@]3(C)[C@H]1[C@@H]2C` (some centres not stated), “inactive”.
Regarding `COc1ccc(C[C@H]2COC(=O)[C@@H]2Cc2ccc(O[C@@H]3O[C@H](CO)[C@@H](O)[C@H](O)[C@H]3O)c(OC)c2)cc1OC`, the Potency result is “inactive”.
Take `O=C(Cc1ccccc1)OC[C@H]1O[C@H](O[C@H]2O[C@H](CO)[C@@H](O)[C@H](O)[C@H]2O)[C@H](O)[C@@H](O)[C@@H]1O`: the Potency entry is “inactive”.
For `C=C(C(=O)O)C1CC2=C(C)CCCC2(C)C[C@@H]1O` (some centres not stated), the Potency entry is “inactive”.
For the molecule `C[C@@H]1O[C@@H](O[C@H]2[C@H](OC(=O)[C@]34CCC(C)(C)C[C@H]3C3=CCC5[C@@]6(C)CC[C@H](O[C@@H]7O[C@H](CO[C@@H]8OC[C@H](O)[C@H](O)[C@H]8O[C@@H]8OC[C@@H](O)[C@H](O)[C@H]8O)[C@@H](O)[C@H](O)[C@H]7O)C(C)(C)C6CC[C@@]5(C)[C@]3(C)C[C@H]4O)O[C@H](CO)[C@@H](O)[C@@H]2O)[C@H](O[C@@H]2O[C@H](CO)[C@@H](O)[C@H](O)[C@H]2O)[C@H](O)[C@H]1O[C@@H]1OC[C@@H](O)[C@H](O[C@@H]2OC[C@@H](O)[C@H](O)[C@H]2O)[C@H]1O` (some centres not stated), the activity change, negative = inhibition was 8.82% [at 11.2 µM].
Take `COc1ccc(CC(=O)NCc2ccccc2-c2ccccc2C(=O)NCCc2cccnc2)cc1`: the Potency result is “inactive”.
As for `C=C(C(=O)O)[C@@H]1CC[C@H](C)[C@@H]2CC(=O)C(C)=C2C1`, the Potency entry is “inactive”.
The same measure, in the same setting: under `Cc1ccc(Sc2cncc3sc(C(N)=O)cc23)cc1` stands “inactive”.
With `C=C(C)[C@@]1(O)C[C@@]2(C)C(=CC1=O)CC[C@@H](O)[C@@H]2C`, the Potency result was “inactive”.
In the case of `O=C1NC2CCc3nc4ccccc4c(=O)n3C2=Nc2ccccc21` (configuration not stated), the Potency entry was “inactive”.
As to `CC[C@@H](C)[C@H](NC(=O)C(C)(C)NC(=O)[C@H](CCC(N)=O)NC(=O)C(C)(CC)NC(=O)[C@H](Cc1c[nH]c2ccccc12)NC(C)=O)C(=O)N[C@H](C(=O)NC(C)(C)C(=O)N[C@@H](CC(C)C)C(=O)NC(C)(C)C(=O)N1CCC[C@H]1C(=O)N[C@@H](CCC(N)=O)C(=O)NC(C)(C)C(=O)N1CC(O)C[C@H]1C(=O)NC(C)(CC)C(=O)C1CC[C@@H](C(=O)N[C@@H](Cc2ccccc2)C(=O)NCC(=O)O)N1)C(C)O` (some centres not stated) (Ac-W[ξIva]Q[Aib][aIle][Thr(3ξ)][Aib]L[Aib]PQ[Aib][X8]-X9), the activity change, negative = inhibition was 18.1% [at 11.2 µM].
`COc1cc(C)c(C(=O)O[C@H]2[C@@H](O)[C@H](n3ccc(=O)[nH]c3=O)O[C@@H]2CO)c(OC)c1`: the Potency entry is “inactive”.
Same read-out and setting: as for `CCOc1nc(NC(=O)Cc2cc(OC)ccc2OC)cc(N)c1C#N`, the entry is “inactive”; as for `C=C1C(=O)O[C@@H]2C=C(COC(C)=O)CC/C=C(\CO)CC[C@@H]12`, “inactive”.
Take `O=C(O)c1cccc(-c2ccc(-c3cn(C(=O)N4CCCCC4Cc4ccccc4)nn3)cc2)c1` (configuration not stated): the Potency result is “inactive”.
For `CC(=O)/C=C/C1C(C)CC(O[C@@H]2O[C@H](CO)[C@@H](O)[C@H](O)[C@H]2O)CC1(C)C` (some centres not stated), the Potency result is “inactive”.
Turning to `N#Cc1cc(-c2ccnc(Nc3ccc(N4CCOCC4)cc3)n2)ccc1OC1CCOCC1`, the Potency entry is “inactive”.
On the same count and under the same terms, under `CCCO[C@@H]1O[C@H](CO)[C@@H](O)[C@H](O)[C@H]1O[C@@H]1OC[C@@H](O)[C@H](O)[C@H]1O` stands “inactive”.
In the case of `C[C@@H]1O[C@@H](O[C@H]2[C@H](O)[C@@H](O)[C@H](OC[C@H]3O[C@@H](OC(=O)[C@]45CCC(C)(C)C[C@H]4C4=CCC6[C@@]7(C)C[C@H](O)[C@H](O[C@@H]8O[C@H](CO)[C@@H](O)[C@H](O)[C@H]8O)[C@@](C)(C(=O)O)C7CC[C@@]6(C)[C@]4(C)CC5)[C@H](O[C@@H]4O[C@H](CO)[C@@H](O)[C@H](O)[C@H]4O)[C@@H](O)[C@@H]3O)O[C@@H]2CO)[C@H](O)[C@H](O)[C@H]1O` (some centres not stated), the activity change, negative = inhibition is -4.1% [at 11.2 µM].
